Assay outcomes deposited in PubChem by National Center for Advancing Translational Sciences (NCATS).
ATXN viability – viability counter-screen for ATXN expression inhibitors. S2 cells (HEK-293 line with an ATXN2-luciferase reporter) viability, CellTiter-Fluor protease fluorescence, 24 h. Potency, µM (series often up to 56.7 µM), hits mostly cytotoxic. 0.49% of 400,000 active. AID 651635; also: nearly all actives have a fitted effect of over 40% in size
ATXN2 expr inh – reduces ATXN2 reporter expression in HEK-293 cells | HEK-293 ATXN2-luciferase reporter, luminescence, 24 h | Potency, µM (top dose mostly 57 µM), hits mostly inhibitors | AID 1745845 | 0.72% of 360,000 active; also: nearly all actives have a fitted effect of over 55% in size
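qHTS (up to 57 uM final) was run with 24 h compound exposure of reporter cells at 37 °C. Each well was multiplexed: SteadyGlo luminescence measured ATXN2-luciferase expression after a fluorogenic Gly-Phe-AFC viability readout (25 uM final).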
Apoferritin bind – candidate novel general anesthetic via apoferritin binding. P02791. apoferritin/1-aminoanthracene competitive binding, fluorescence. Potency, µM (doses to about 77.5 µM), most hits filed as inhibitors. 0.074% of 350,000 active. AID 485281; also: nearly all actives have a fitted effect of over 20% in size
Target sequence (P02791 2-175 limits assumed): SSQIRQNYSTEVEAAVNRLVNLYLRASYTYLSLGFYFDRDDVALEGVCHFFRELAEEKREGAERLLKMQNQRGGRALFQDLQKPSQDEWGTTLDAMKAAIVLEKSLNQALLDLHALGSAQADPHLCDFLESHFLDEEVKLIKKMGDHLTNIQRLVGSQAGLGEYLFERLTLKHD
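Horse-spleen apoferritin (10 uM) in 50% saturated 1-aminoanthracene in PBS was incubated 10 min at room temperature with compound. Fluorescence (ex 380, em 535 nm) was normalized to free and bound 1-AMA, with concentration-response fitted by a four-parameter Hill equation.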
TGFb inhibitor – TGF-b pathway inhibition; Potency, µM (highest dose often 46.1 µM), hits mostly inhibitors; HepG2 CAGA-GFP TGF-b/SMAD3 reporter, GFP fluorescence, 18 h; TGF-beta stimulated, 500 pg/mL final; 1.2% of 410,000 active; AID 588855; also: nearly all actives have a fitted effect of over 65% in size
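Smad-responsive CAGA-GFP expression was quantified in HEPG2 cells exposed to compounds and 500 pg/mL final TGF-beta for 18 h at 37 degrees C; unstimulated wells defined full inhibition.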
HepG2 tox – counter-screen for TGF-b inhibitors: cytotoxicity in HepG2 cells. HepG2 CAGA-GFP viability, ATP luminescence, 18 h. Potency, µM (highest dose often 46.1 µM), usual class: cytotoxic. 0.76% of 410,000 active
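HepG2 CAGA-GFP cells (1000/well, DMEM with 1% FBS) received compound, then TGF-beta at 500 pg/mL final, and were incubated 18 hours at 37 degrees C. Viability was read by CellTiter-Glo luminescence. Media-only wells were set as complete cell-killing and DMSO as no toxicity.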
A number is an active result; – = inactive; ? = inconclusive; · = no result given; ! = not confirmed by another sample; [ ] = dose if it differs, or a comment. Only some compounds are listed: those with a hit (about 2.4% of all), similar ones and a draw of the others. Calls follow the shape of the dose curve; as a rule, active = well fitted curve in the direction sought with a large enough effect; inconclusive = small, poorly fitted or top-dose-only effect, or another doubt; inactive = no such curve, though single readings can be large; an effect the other way counts as inactive or inconclusive.

SMILES | ATXN viability | ATXN2 expr inh | Apoferritin bind | TGFb inhibitor | HepG2 tox
O=C(CN1C(=O)COc2ccc(S(=O)(=O)N3CCCCC3)cc21)NCc1ccc(Cl)cc1 | – | – | – | ? | –
Oc1cccc2cc(Nc3ccccc3)cnc12 | ? | 7.1µM | · | 3.5µM | –
O=C(NCCc1ccccc1)c1ccc2c(c1)OCCO2 | – | 2.5µM | – | – | –
CN(C(=O)CSc1n[nH]c(-c2cccs2)n1)C1CCS(=O)(=O)C1 (stereo not given) | – | – | · | – | 11µM
C=CCC[C@@H](Cc1ccc(F)cc1)C(=O)OC[C@H](Cc1c[nH]c2ccccc12)NC(=O)[C@@H](CC=C)CC(=O)N[C@@H](CO)Cc1ccccc1 | ? | – | · | ? | –
Nc1ccc(N2CCN(CCCCN3C(=O)C4CCCN4C3=O)CC2)cc1 (stereo not given) | 18µM | – | – | – | –
COc1ccc(NC(=O)CCS(=O)(=O)c2nc(-c3ccc4c(c3)OCO4)cc(C(F)(F)F)n2)cc1 | · | · | – | ? | 11µM
CCOc1ccc(C(=O)Nc2ccc(S(=O)(=O)N3CCCCC3c3cccnc3)cc2)cc1 (stereo not given) | ? | 18µM | – | ? | –
CCc1ccccc1NC(=O)CSc1nnc(-c2cc(C)[nH]n2)n1N | – | – | – | – | –
COc1ccc(-n2nc([N+](=O)[O-])c(=NCCc3ccc(OC)c(OC)c3)n2O)cc1 | – | – | – | – | 16µM
C#CCN(C1CCCC1)S(=O)(=O)C=C | · | · | · | – | –
CCn1c(Cc2ccccc2)nnc1SCC(=O)Nc1ccccc1N1CCOCC1 | – | – | – | – | –
Cc1noc2ncnc(Sc3ccc(Cl)cc3)c12 | ? | – | – | ? | 14.1µM
COCCN1CCN(C(=O)c2cnn(-c3ncc4c(n3)-c3ccc(OC)cc3CC4)c2C2CC2)CC1 | – | · | · | · | ·
COc1ccc(Cn2c(SCc3ccc(C(=O)NC4CCCC4)cc3)nc3ccncc32)cc1 | ? | ? | – | ? | –
COc1cccc(NS(=O)(=O)c2ccc3[nH]c4c(c3c2)CCCCCC4)c1 | – | – | ? | ? | 13µM
O=C(NC1CCCC1)c1ccc(CSc2nc3ccncc3n2Cc2cccc(F)c2)cc1 | ? | – | – | ? | –
Cc1ccccc1-n1sc2cc(F)ccc2c1=O | ? | ? | – | ? | –
Cc1cc(C)c(S(=O)(=O)NCc2ccc3c(c2)CCN3C(=O)c2ccccc2)c(C)c1 | · | · | ? | ? | –
O=C(Nc1ccn(CCCNC2CCN(Cc3ccccc3)CC2)c(=O)n1)OCc1ccccc1 | ? | ? | · | – | 6.3µM
C=CCn1c(O)c(N=NC(=S)Nc2cccc(OC)c2)c2ccccc21 | – | – | – | – | –
CCOC(=O)c1cc2c(ccn2C)n1CC(=O)N1CCC(Cc2ccccc2)CC1 | ? | – | – | 11.2µM | –
CC1=C(C(=O)N(C(C)C)C(C)C)CC(CC(=O)NC2CCCCC2)C(=O)N1Cc1ccc(C(C)(C)C)cc1 (stereo not given) | ? | ? | · | ? | 12.6µM
O=C(Nc1ccc(F)c(F)c1)c1cnn2c1NC(=C1CC1)C=C2C(F)(F)F | · | · | · | – | –
O=C(NCCCN1CCN(c2ccccc2)CC1)c1cc2c(s1)-c1ccccc1OC2 | ? | – | – | ? | 14µM
SMILES | ATXN viability | ATXN2 expr inh | Apoferritin bind | TGFb inhibitor | HepG2 tox
O=C(CCCl)NCc1ccccc1 | – | – | · | · | ·
CCOc1ccc(C(c2c(NC(=O)c3ccccc3)sc(C)c2C)N2CCN(CCO)CC2)cc1 (stereo not given) | ? | – | – | ? | 11µM
COc1cccc(CNc2ccc(F)c(Cl)c2)c1O | – | – | – | – | –
c1ccc2ncccc2c1 | – | – | · | – | –
CCN1CCN(CCCNC(=O)c2ccc3c(c2)NC(=O)/C(=C\c2cccc(C)c2)S3)CC1 | ? | · | – | ? | 13µM
Cc1ccc(N(CC(O)Cn2c3ccccc3c3ccccc32)S(C)(=O)=O)cc1 (stereo not given) | – | – | – | ? | –
COc1ccc(CN2C[C@H](Sc3nc4ccccc4[nH]3)C[C@H]2C(=O)N(C)C)c2ccccc12 | – | · | · | · | ·
C/C(=N\NC1=NCCN1)c1ccc(N)c([N+](=O)[O-])c1 | – | – | – | – | –
C[C@H](CO)N1C[C@H](C)[C@@H](CN(C)Cc2ccc3c(c2)OCO3)Oc2c(NS(=O)(=O)c3cn(C)cn3)cccc2C1=O | – | – | · | ? | –
Clc1ccc(/C=C/c2nc3ccccc3[nH]2)c(Cl)c1 | – | ? | – | ? | –
Cn1ccc2c(N3c4ccccc4CCc4ccccc43)cc3c(c21)C1CCC3O1 (stereo not given) | – | – | · | ? | 7.1µM
O=C(O)c1cccc(COc2ccccc2Cl)c1 | – | 0.71µM | – | – | –
O=C1Nc2cc(C(=O)NCCN3CCCCCC3)ccc2S/C1=C\c1ccccc1 | ? | · | – | ? | 14µM
CC(O)CCCCCCC/C=C/C=C/C(N)=O (stereo not given) | · | · | –[15.3 µM] | · | ·
COc1cccc(OC(=O)c2ccccc2)c1OC(=O)c1ccccc1 | ? | – | · | – | –
CC(C)C[C@@H](CN1CCC[C@@H]1CN1C(=S)NC[C@@H]1Cc1ccccc1)N1C[C@H](Cc2ccc(O)cc2)N(CC2CCCCC2)C1=S | ? | – | · | ? | –
Cc1ccc(CN2CCOc3ccc(CN4CCC(O)(c5cccnc5)CC4)cc3C2)cc1 | – | · | · | · | ·
CCOc1ccccc1CNC(=O)c1ccc(NC(=O)N2CC(C)Sc3ccccc32)cc1 (stereo not given) | – | – | – | – | –
N#Cc1ccc2c(=O)n(-c3ccccc3)sc2c1 | 10µM | – | · | – | –
CCCCC(C)(C)[C@H](O)C=C[C@H]1[C@H](O)CC(=O)[C@H]1CC=CCCCC(=O)O | · | – | · | · | ·
COCc1c(C(=O)NC2CCCC2)cnn1-c1nccc(-c2cccs2)n1 | – | · | · | · | ·
CC(C)(C)n1ncc2c(=O)n(Cc3cccc(OC(F)(F)F)c3)cnc21 | · | · | · | ? | –
CCCCOCCOc1nc(-c2ccc(C(=O)O)c(F)c2)sc1C | · | – | · | · | ·
O=C(CN1C2=NCCN2c2ccccc21)c1ccc2c(c1)OCO2 | 16µM | – | – | – | –
CCN(CC)c1ccc(/C=N/NC(=O)c2ccc3nc[nH]c3c2)c(O)c1 | – | 2.8µM | – | – | –
O=C(NCc1cc(C(F)(F)F)ccc1Cl)c1cccc2c1C(=O)c1ccc(N3CCC(N4CCCCC4)CC3)cc1S2(=O)=O | ? | 25µM | · | ? | 16µM
CC(C)Oc1ccc(F)cc1-c1cc(C(=O)NCc2cc(C(F)(F)F)cc(C(F)(F)F)c2)[nH]n1 | ? | – | · | 11.2µM | –
COc1cc(=O)n2c(c1C(=O)NCc1ccco1)CCN(C(=O)c1c(F)ccc(F)c1F)CC2 | – | · | · | · | ·
